Bioassay records (PubChem)
VDR inh: vitamin D3 receptor (human) inhibition. P11473. VDR-SRC2-3 peptide fluorescence polarization, 2 h. Potency, µM, inactives show max response, negative = inhibition, usual class: inhibitors. 0.93% of 400,000 active. AID 504847; note: potency is the fitted concentration of half-maximal effect
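Fluorescence polarization assay of small-molecule disruption of VDR binding to coregulator peptide SRC2-3. Compounds and controls pin-transferred, then read after 2 h incubation at ambient room temperature.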
G9a inh: inhibitors of human histone lysine methyltransferase G9a. Q96KQ7. G9a H3K9 monomethylation, AlphaScreen, 2 h. Potency, µM (top dose mostly 102 µM), inactives show at the highest dose activity, negative = inhibition, actives largely listed as inhibitors. 8.8% of 350,000 active. AID 504332; note: potency is the fitted concentration of half-maximal effect; nearly all actives have a fitted effect of over 75% in size
Target sequence (Q96KQ7 913-1193 limits assumed): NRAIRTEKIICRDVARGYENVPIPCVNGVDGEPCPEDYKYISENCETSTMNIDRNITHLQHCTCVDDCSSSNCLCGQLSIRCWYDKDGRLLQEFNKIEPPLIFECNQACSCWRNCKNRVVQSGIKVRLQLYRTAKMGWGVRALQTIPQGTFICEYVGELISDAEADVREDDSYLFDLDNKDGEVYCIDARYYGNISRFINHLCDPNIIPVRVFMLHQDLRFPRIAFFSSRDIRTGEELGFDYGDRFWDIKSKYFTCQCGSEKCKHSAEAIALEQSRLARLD
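Enzyme 20 nM + cpd, 15 min RT; add b-H3K9 pep 500 nM / SAM 20 uM; 2 h RT; anti-H3K9me1 Ab 0.5 ug/mL + SA donor / anti-rabbit acceptor beads 20 ug/mL each, 10 min; AlphaScreen read.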
PLK1 PBD inh: PLK1 (human) polo-box domain binding inhibition. P53350. Plk1 PBD binding of FITC phosphopeptide, fluorescence polarization. Potency, µM, for inactives: max response, negative = inhibition, usual class: inhibitors. 2.8% of 360,000 active; note: potency is the fitted concentration of half-maximal effect; series mostly up to about 57 µM; nearly all actives have a fitted effect of over 65% in size
CCT chaperon mod: changes cytosolic chaperonin activity. 0.3% of 360,000 active. purified chaperonin ATPase assay, HTRF ADP detection, 30 min. activity change, % (test concentration not listed), hits read low; in the data active = activity change below about -30%
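First, chaperonin was dispensed at 40 nM or 20 nM final depending on batch activity. Next, compounds were pinned at 76 uM and ATP added at 10 uM. After 30 min at 37 °C, ADP detection reagents ran 30 min at ambient temperature.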
Mm-Cpn inhibitor: inhibitors of Methanococcus maripaludis chaperonin TRiC (MmCpn). purified Mm-Cpn ATPase, ADP Transcreener TR-FRET. Potency, µM (top dose mostly 76.9 µM), inactives show at the highest dose activity, negative = inhibition, hits mostly inhibitors. 0.031% of 330,000 active. AID 504842; note: potency is the fitted concentration of half-maximal effect; nearly all actives have a fitted effect of over 80% in size
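25 nM Mm-CPN + cpd, 10 min 37°C; + 10 uM ATP, 30 min 37°C; buffer 30 mM Tris pH 7.4, 100 mM KCl, 5 mM MgCl2, 1 mM DTT; Transcreener ADP HTRF detection 30 min RT.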
Sfp PPTase inh: blocks B. subtilis Sfp PPTase activity | Q9F4F7 | Biochemical Sfp PPTase activity, qHTS | Potency, µM, without a hit: largest response in the series, negative = inhibition, most hits filed as inhibitors | 3.5% of 310,000 active;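 note: the enzyme is Sfp with the accession as filed and its product quenches rhodamine fluorescence; potency is the fitted concentration of half-maximal effect; 0% = enzyme reaction without inhibitor and -100% = no enzyme wells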
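Buffer: 50 mM Hepes-Na pH 7.6, 10 mM MgCl2, 0.01% Nonidet P-40, 0.01% BSA. Enzyme 15 nM, pre-exposed to compound 15 min; substrates then added and fluorescence change tracked over 30 min.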
Numbers without * were called inactive; [ ] = another dose, or the depositor's remark. This is a sample that favours compounds with a hit; in the whole collection about 10% have one here. Unless noted, calls come from the whole dose curve; as a rule, active = well fitted curve in the direction sought with a large enough effect; inconclusive = small, poorly fitted or top-dose-only effect, or another doubt; inactive = no such curve, though single readings can be large; an effect the other way counts as inactive or inconclusive. Unless noted, % is set by controls: 0 for no effect and ±100 for the full control effect.

How did CC1CCCN(c2c([N+](=O)[O-])c(=O)oc3ccccc23)C1 (stereo unspecified) do in these assays?
VDR inh: -5%; G9a inh: 45µM*; PLK1 PBD inh: -4%; CCT chaperon mod: 1; Mm-Cpn inhibitor: -1%; Sfp PPTase inh: 21%

Results for CCCc1c(O)nc(SCCN(CC)CC)n(C(=O)c2ccccc2)c1=O ?
VDR inh: 7%; G9a inh: 79µM*; PLK1 PBD inh: -5%; CCT chaperon mod: -1; Mm-Cpn inhibitor: 2%; Sfp PPTase inh: -28%

What do the screens show for `CC1(C)CC(=O)C(N=Nc2ccc(Br)cc2)=C(O)C1`?
VDR inh: -14%; G9a inh: -27%; PLK1 PBD inh: -14%; CCT chaperon mod: -1; Mm-Cpn inhibitor: 2%; Sfp PPTase inh: 24%

What do the screens show for `COc1ccc(-n2cc(C(=O)O)c(=O)cc2C)cc1`?
VDR inh: -9%; G9a inh: 45µM*; PLK1 PBD inh: -3%; CCT chaperon mod: 0; Mm-Cpn inhibitor: -3%; Sfp PPTase inh: 0%

Results for COc1ccccc1OCC(=O)Nc1ccc(N2CCCCC2)cc1 ?
VDR inh: -8%; G9a inh: 22µM*; PLK1 PBD inh: -6%; CCT chaperon mod: 2; Mm-Cpn inhibitor: 2%; Sfp PPTase inh: -23%

How did O=C(CSc1ccc(-c2ccccc2)nn1)N1CCN(c2ccccc2)CC1 do in these assays?
VDR inh: -2%; G9a inh: -1%; PLK1 PBD inh: -4%; CCT chaperon mod: -1; Mm-Cpn inhibitor: -1%; Sfp PPTase inh: 79µM*

How did CCOC(=O)C1=C(c2ccccc2)NC(N)=NC1c1ccc(OCc2ccc(C(=O)OC)cc2)cc1 (stereo unspecified) do in these assays?
VDR inh: -7%; PLK1 PBD inh: -8%; CCT chaperon mod: -3; Mm-Cpn inhibitor: 2%; Sfp PPTase inh: 79µM*

What do the screens show for `S=C(Nc1cccc2ccccc12)Nc1cccc2ccccc12`?
VDR inh: -26%; PLK1 PBD inh: -24%; CCT chaperon mod: 0

Results for Nc1ccccc1C(=O)/C=C/c1ccccc1 ?
VDR inh: -7%; Sfp PPTase inh: -5%

How did Cc1cc(C)n(-c2ccc(C(=O)OCC(=O)N(CC(C)C)C3CCS(=O)(=O)C3)cc2)n1 (stereo unspecified) do in these assays?
VDR inh: 6%; G9a inh: -44%[12.7 µM]; PLK1 PBD inh: -2%; CCT chaperon mod: 3; Mm-Cpn inhibitor: 1%; Sfp PPTase inh: 11%

How did CC1(C)CC2CC(C)(CN2CC(=O)C(C#N)c2ccccc2)C1 (stereo unspecified) do in these assays?
VDR inh: -1%; G9a inh: inconclusive; PLK1 PBD inh: -1%; CCT chaperon mod: 1; Mm-Cpn inhibitor: -4%; Sfp PPTase inh: -1%

What do the screens show for `CCCCn1c(=O)[nH]c(=O)c2c1nc(Cn1ncc(Cl)c(Cl)c1=O)n2CCC`?
VDR inh: inconclusive; G9a inh: 35µM*; PLK1 PBD inh: 30µM*; CCT chaperon mod: -2; Mm-Cpn inhibitor: -8%; Sfp PPTase inh: 8%

Results for Cc1ccc(-c2nc3ncccn3c2Nc2ccc3c(c2)OCO3)o1 ?
VDR inh: -19%; G9a inh: 10µM*; PLK1 PBD inh: -5%; CCT chaperon mod: 2; Mm-Cpn inhibitor: -9%; Sfp PPTase inh: -13%

How did COCCn1c(=O)c(-c2ccc(Cl)cc2)nc2cnc(OCc3ccccc3)nc21 do in these assays?
VDR inh: -5%; G9a inh: -4%[0.501 µM]; Sfp PPTase inh: 17%

Results for COc1ccc(-c2nc(CS(=O)CC(=O)NCc3ccccc3OC)c(C)o2)cc1 (stereo unspecified) ?
VDR inh: -2%; G9a inh: inconclusive

Results for CN(c1ccccc1)c1nc(N)c([N+](=O)[O-])c(N2CCCCC2)n1 ?
VDR inh: 6%; G9a inh: inconclusive; PLK1 PBD inh: 2%; CCT chaperon mod: 2; Mm-Cpn inhibitor: 3%; Sfp PPTase inh: 14%

How did COC(=O)C1=C(C)N(c2ccccc2)C(=S)NC1c1ccccc1C(F)(F)F (stereo unspecified) do in these assays?
VDR inh: -11%; G9a inh: 50µM*; PLK1 PBD inh: -7%; CCT chaperon mod: 2; Mm-Cpn inhibitor: -2%; Sfp PPTase inh: 12%
